# Screening data as filed in PubChem BioAssay.
# KB-3-1 tox = KB-3-1 parental cell cytotoxicity. KB-3-1 viability, CellTiter-Glo ATP luminescence, 72 h. Potency, µM (doses to about 46.1 µM), usual class: cytotoxic. 400,000 tested, 1.4% active. AID 1347075; further: on the % scale 0 is the no-effect control and ±100 the full control effect; nearly all actives have a fitted effect of over 60% in size
#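 Viability of parental KB-3-1 cells, measured by CellTiter-Glo luminescence, followed a 72 h incubation at 37 °C with pinned compounds in phenol-red-free DMEM containing 10% FBS.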
# ATXN viability = reduces viability in counter-screen for ATXN expression inhibitors; AID 651635; 400,000 tested, 0.49% active; Potency, µM (titrated, usually from 56.7 µM), hits mostly cytotoxic; S2 cells (HEK-293 line with an ATXN2-luciferase reporter) viability, CellTiter-Fluor protease fluorescence, 24 h; further: nearly all actives have a fitted effect of over 40% in size
# HT1080-NT tox = kills 2HG-producing HT-1080-NT fibrosarcoma cells; HT-1080-NT fibrosarcoma viability, CellTiter-Glo ATP luminescence, 48 h; Potency, µM (titrated, usually from 46.1 µM), inactives show at the highest dose activity, negative = less viability, actives largely listed as cytotoxic; 360,000 tested, 1.6% active;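 further: NT is the 2HG producing partner of a matched IDH1 knockdown line; 0% = DMSO-treated cells and -100% = media-only wells without cells; nearly all actives have a fitted effect of over 55% in size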
#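 Compounds were tested in concentration-response format on HT-1080-NT cells for 48 hours at 37 degrees C. Cell viability came from CellTiter-Glo luminescence; curves were classified by r2, response magnitude and activity.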
# ATXN2 expr inh = inhibitors of ATXN2 expression; HEK-293 ATXN2-luciferase reporter, luminescence, 24 h; 360,000 tested, 0.72% active; Potency, µM (titrated, usually from 57 µM), for the others: at the highest dose activity change, negative = inhibition, usual class: inhibitors; further: on the % scale 0 is the no-effect control and ±100 the full control effect; nearly all actives have a fitted effect of over 55% in size
#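 qHTS (up to 57 uM final) was run with 24 h compound exposure of reporter cells at 37 °C. Each well was multiplexed: SteadyGlo luminescence measured ATXN2-luciferase expression after a fluorogenic Gly-Phe-AFC viability readout (25 uM final).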
# KB-V1 MDR tox = kills drug-selected multidrug resistant KB-V1 cells; 400,000 tested, 3.4% active; KB-V1 MDR cells viability, CellTiter-Glo, 72 h; Potency, µM (doses to about 46.1 µM), most hits filed as cytotoxic; further: on the % scale 0 is the no-effect control and ±100 the full control effect; nearly all actives have a fitted effect of over 60% in size
#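 Drug-selected KB-V1 cells, grown in DMEM lacking phenol red with 10% FBS, receive compound titrations; after three days at 37 degrees C, surviving cell ATP is quantified by CellTiter-Glo luminescence and responses normalized and curve-fitted.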
# HT1080 IDH1KD tx = toxicity to HT-1080 IDH1 knockdown cells (counter line) | HT-1080 IDH1 knockdown viability, ATP luminescence, 48 h | Potency, µM (series often up to 46.1 µM), inactives show at the top dose activity, negative = toxicity, hits mostly cytotoxic | 360,000 tested, 2% active;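 further: 0% = DMSO wells and -100% = cell-free medium wells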
#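 CellTiter-Glo luminescence after 48 h compound exposure at 37 degrees C of IDH1-knockdown HT-1080 cells in 5% FBS RPMI. %Activity scaled between DMSO wells and cell-free media wells, with curves fitted and assigned curve classes.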
# Numbers without * were called inactive; i = inactive; ? = inconclusive; . = no result given. This is a sample that favours compounds with a hit; in the whole collection about 6.2% have one here. The call rests on the fitted dose curve; in most records, active means well fitted curve in the direction sought with a large enough effect; inconclusive means small, poorly fitted or top-dose-only effect, or another doubt; inactive means no such curve, though single readings can be large; an effect the other way counts as inactive or inconclusive. Potency means the concentration at half of the fitted maximal effect.
SMILES,KB-3-1 tox,ATXN viability,HT1080-NT tox,ATXN2 expr inh,KB-V1 MDR tox,HT1080 IDH1KD tx
Cc1cnc(SCc2ccccn2)nc1C1CCCN(C(=O)c2ccc(-c3ccccc3F)cc2)C1 (stereo not given),.,i,.,.,.,.
Cc1nc(C)n(CC(O)COc2ccc3cc(Br)ccc3c2)n1 (stereo not given),i,i,-6%,0%,i,?
Cc1ccc(C(=O)Nc2ccc(Cl)cc2C(=O)c2ccccc2)cc1,i,i,10%,-6%,21µM*,-6%
O=C(OC1CCN(CCCl)CC1)C(c1ccccc1)c1ccccc1,i,i,-25%,-2%,i,-22%
Cn1c(=O)oc2cc(S(=O)(=O)N3CCc4ccccc43)ccc21,?,i,-15%,-19%,?,?
CCOC(=O)C(C)Oc1cc(C)cc2oc(=O)c3c(c12)CCCC3 (stereo not given),i,i,-1%,59%,10µM*,-8%
O=c1oc2ccccc2c(O)c1Cc1c(O)c2ccccc2oc1=O,.,i,.,-7%,.,.
O=c1[nH]c(=O)n(Cc2ccccc2Cl)c(O)c1/C=C1/C=CC=N1,23µM*,i,4.1µM*,-13%,i,5.8µM*
CCOc1ccc2nc(N3CCC(C(=O)N4CCC5(CC4)OCCO5)CC3)sc2c1,?,i,-26%,14%,2.9µM*,-27%
Cn1c(CCCC(=O)O)nc2cc(N(CCCl)CCCl)ccc21,.,i,.,?,.,.
CCNC(=O)C1CCCN(C(=O)c2c(-c3ccccc3)noc2C)CC1 (stereo not given),i,?,15%,13%,i,3%
COc1ccccc1OP(=O)(Nc1cccnc1)Oc1ccccc1OC,?,i,?,1%,9.2µM*,?
O=C(Nc1ccc(OC(F)(F)F)cc1)c1cccn(Cc2ccccc2Cl)c1=O,i,i,.,8%,i,.
CN(C)C(=O)Oc1ccc(-c2cn3cc(C(F)(F)F)ccc3n2)cc1,i,i,3%,58%,i,23%
O=C(CC1CCCCC1)c1c(O)c2ccccc2oc1=O,5.8µM*,i,7.9µM*,6%,i,?
COc1ccc(NC(=O)CCn2cnc3onc(-c4ccc(F)cc4)c3c2=O)cc1OC,i,?,.,?,i,.
N#CC(C#N)=NNc1ccc(-n2ccc(C(F)(F)F)n2)cc1,?,?,?,?,i,4.6µM*
CC(C)Cc1nc2cccnc2n1C1CCNCC1,i,i,.,11%,i,.
COc1cc2c(c(OC)c1O)-c1ccc(OC)c(=O)cc1C(NC(=O)C(F)(F)F)CC2 (stereo not given),?,?,0.013µM*,-5%,?,?
CCCCC[C@@H]1CCCCC[C@@H](O)C[C@@H](O)[C@H](O)/C=C/C(=O)O1,i,i,-22%,1%,i,0%
O=C1CN=C(c2ccccc2)c2oc3ccc(Br)cc3c2N1,i,?,-1%,-11%,i,2%
C=C(C=O)CC1CC(O)[C@]2(C)OC3CC4OC5C[C@]6(C)O[C@]7(C)CCC8OC9C[C@]%10(C)OC%11C(C)=CC(=O)OC%11CC%10OC9C[C@@H](C)C8OC7CC6O[C@]5(C)CC5OC5C4OC3CC2O1 (stereo not given in full),12µM*,.,?,?,i,.
CC(C)(C)c1cc(C=C(C#N)C#N)cc(Br)c1O,.,.,.,27µM*,.,.
